Measured potencies and affinities stand elsewhere. Calls of active or inactive are those of the source.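 The calls were made as follows: active = signal-lowering compounds whose fitted half-maximal concentration is at or below twice the top tested dose in every run; inconclusive = runs disagree, flat 30 to 70% inhibition, or poor curve fit; inactive = the rest.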
target: Protein S100-A4 (Homo sapiens) (UniProt P26447); experiment: human S100A4 peptide interaction inhibition curves – biochemical, fluorescence polarization, cherry-picked hits, dose response (AID 687001); conditions: FP, S100A4/TAMRA-myosin IIA peptide binding; series mostly up to 11 µM
Sequence (P26447 whole entry, looked up): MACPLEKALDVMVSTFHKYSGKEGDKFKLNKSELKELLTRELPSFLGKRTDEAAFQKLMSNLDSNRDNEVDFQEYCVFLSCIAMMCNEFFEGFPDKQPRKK

outcome, inactive:
C[C@@H]1CN([C@H](C)CO)C(=O)c2cc(N(C)C)ccc2O[C@@H](C)CCCCO[C@@H]1CN(C)C(=O)NC1CCCCC1
CC(=O)Nc1ccccc1-c1nc2cc(C#N)c(C#N)cc2[nH]c1=O
CC(=O)N1c2ccc(S(=O)(=O)N3CCC(C(=O)Nc4ncccc4C)CC3)cc2CC1C (centres undefined)
C=C(C)n1c(=O)n(Cc2ccccc2C)c2ccccc21
Cc1ccc(S(=O)(=O)Nc2ccc3c(c2)C(=O)N([C@H](C)CO)C[C@@H](C)[C@@H](CN(C)S(=O)(=O)c2ccc(C)cc2)OCCCC[C@@H](C)O3)cc1
COc1ccccc1CCNC(=O)C(=O)NCCC1CCCCN1S(=O)(=O)c1ccccc1 (centres undefined)
CC(C)(C)c1cc[n+](-c2[nH]c(=O)sc2/C=N/N=C(\[O-])c2ccccc2)cc1
CCCC(=O)Nc1ccc2c(c1)C(=O)N(C)C[C@H](OC)[C@H](C)CN(Cc1ccccc1)[C@H](C)CO2
COc1c(Br)cc([N+](=O)[O-])c(OC)c1C(=O)NC(=O)Nc1c(Cl)cccc1Cl
Cc1ccc(S(=O)(=O)N(C)C[C@H]2Oc3ccc(NC(=O)Nc4ccccc4)cc3C(=O)N([C@@H](C)CO)C[C@H]2C)cc1
Cc1ccc(-c2ccc(=O)n(Cc3ccc(F)cc3)n2)cc1
CCCc1cc(=O)[nH]c(SCC(=O)N2CCc3ccccc32)n1
CN(CCC#N)C(=O)COC(=O)[C@H](Cc1ccccc1)N1C(=O)c2ccccc2C1=O
CCC1(c2ccc(F)cc2)NC(=O)N(CC(=O)N2CCc3ccccc3C2)C1=O (centres undefined)
C[C@@H]1CN([C@@H](C)CO)C(=O)CCCn2nncc2CO[C@@H]1CN(C)S(=O)(=O)c1ccccc1
S=c1[nH]nc(Nc2cccc3ccccc23)s1
Cc1ccc(CCNC(=O)c2ccc(CS(=O)(=O)c3ccccc3C)o2)cc1
C[C@@H]1CN([C@@H](C)CO)C(=O)c2cccc(NC(=O)C3CCOCC3)c2O[C@@H]1CN(C)Cc1ccc(C(=O)Nc2ccccc2N)cc1
NC(=O)c1ccsc1NC(=O)c1ccco1
COc1cccc(C2c3[nH]c4ccccc4c3C[C@H]3C(=O)N(C)CC(=O)N23)c1 (some centres undefined)
CC(C)NC(=O)COc1coc(CN2CCN(c3ccccc3)CC2)cc1=O
C[C@@H]1CN([C@H](C)CO)C(=O)CCCn2cc(nn2)CO[C@H]1CN(C)S(C)(=O)=O
COc1ccc(C(C)(O)c2nc(-c3cccs3)cs2)cc1 (centres undefined)
Cc1nn(-c2ccccc2)c(N)c1N=O
C[C@H](CO)N1C[C@H](C)[C@@H](CN(C)Cc2ccc(Cl)c(Cl)c2)Oc2c(NS(=O)(=O)c3cccs3)cccc2C1=O
COc1cc(OC)c2ccc(=O)oc2c1C(CC(=O)N1CCN(c2ccccc2)CC1)c1ccc2c(c1)OCO2 (centres undefined)
COC(=O)C[C@@H]1CC[C@H]2[C@H](COc3ccc(NS(=O)(=O)c4ccc(C)cc4)cc3C(=O)N2C)O1
O=C(c1cnccn1)N1CC(=O)N2[C@H](CO)[C@@H](c3ccc(-c4ccc(F)cc4)cc3)[C@H]2C1
CN(C(=O)COC(=O)/C=C/c1ccc2c(c1)OCO2)c1c(N)n(Cc2ccccc2)c(=O)[nH]c1=O
CC=Cc1ccc2n(c1=O)C[C@@H]1N[C@H]2[C@H](C(=O)NC2CCCCC2)[C@H]1CO (mixture of isomers)
COc1ccc(/C=C2/CCCc3ccccc3C2=O)cc1
CN1c2ccc(-c3ccccc3)cc2[C@@H]2[C@@H](CCN2C(=O)c2ccccc2)[C@H]1CO
O=C(CSc1ccc([N+](=O)[O-])cn1)Nc1ccc2c(c1)OCO2
Cc1ccc2c(nc3s/c(=C\c4ccc(-c5ccccc5C(=O)O)o4)c(=O)n32)c1C
Cc1ccccc1S(=O)(=O)N(C)C[C@@H]1OCc2cnnn2CCCC(=O)N([C@@H](C)CO)C[C@H]1C
CC(=O)Nc1cccc(C(=O)NC2CCCc3c2cnn3-c2ccccc2F)c1 (centres undefined)
Cc1cc(C(=O)CSc2nc(N)cc(=O)[nH]2)ccc1F
C[C@H]1CN([C@@H](C)CO)C(=O)CCCn2nncc2CO[C@H]1CN(C)S(=O)(=O)c1ccc2c(c1)OCCCO2
O=C(O)c1ccc(/C=C2\SC(=S)N(NC(=O)c3ccccc3)C2=O)cc1

— PubChem BioAssay AID687001 (Broad Institute, 2013)
